# Screen size: about 1,200 compounds; about 480 (40%) were called active. The set was probably picked from earlier hits. These entries were drawn from the full list. Entries with a potency or affinity are not part of this list. A number with no mark means an inactive call. How the calls were made is not given here.
# Assay: HepG2 cell cytotoxicity, dose response, cytotoxicity control, CellTiter-Glo luminescence, cherry-pick, set 2 (AID 743395);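 further: 0% = neutral control wells and -100% = positive control wells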
# Conditions: HepG2 viability, CellTiter-Glo ATP luminescence, 72 h; series mostly up to 26 µM; activity change, negative = cytotoxicity: at the top concentration
row,SMILES,"activity change, negative = cytotoxicity"
1,O=S(=O)(Nc1ccc(F)cc1Cl)c1ccc(-c2cnc(C3CC3)o2)cc1,-20.5%
2,CC(C)c1cccc(-c2csc(C(O)c3ccco3)n2)c1 (stereo not given),-11.9%
3,COc1ccc(OC)c(-c2nnc3n2N=C(c2ccc(OC)c(OC)c2)CS3)c1,-34.3%
4,Cc1cc(N2CCCC2)c(F)cc1/C=C\[N+](=O)[O-],-34.7%
5,NS(=O)(=O)c1ccc2nc(NC(=O)c3ccc4c(c3)OCCO4)sc2c1,4.38%
6,C/C=C/c1ccc([C@@H]2[C@H](CO)N(CC3CC3)[C@H]2CNC(=O)c2ccccc2)cc1,-25.2% [at 23.5 µM]
7,CCOc1ccc(S(=O)(=O)N2CCCCC2)cc1NC(=O)c1ccccc1,18.5%
8,COc1ccc(-c2nc(-c3cccc(C)c3)no2)cc1OC,-1.21%
9,Nc1ccc(S(=O)(=O)Nc2cnc3ccccc3n2)cc1,-11.6%
10,COc1ccc(S(=O)(=O)Cc2ccc(C(=O)N3CCN(c4cccc(C)c4)C(C)C3)o2)cc1 (stereo not given),-11.2%
11,Cc1ccccc1OCC(=O)OCC(=O)NCCc1ccccc1,21%
12,COC(=O)C[C@@H]1CC[C@@H]2[C@H](COc3ccc(NC(=O)c4cc(C)on4)cc3C(=O)N2C)O1,-12.3%
13,CC(=O)N1Cc2cc(C(=O)NCC(F)(F)F)nc(-c3cccc(-c4cccnc4)c3)c2[C@@H]1CCO,-7.78%
14,CN(Cc1c(F)cccc1Cl)C(=O)c1ccc(NC(=O)CC2SC(N3CCCCC3)=NC2=O)cc1 (stereo not given),-8.12%
15,Cc1noc(NS(=O)(=O)c2ccc(N/C=C\C(=O)c3ccccc3)cc2)c1C,-5.75%
16,COc1cc(OC)cc(C(=O)NC(=S)Nc2ccc3oc(=O)ccc3c2)c1,7.96%
17,Cc1cc2nnc(SCC(=O)NCc3ccco3)n2c2ccccc12,10.6%
18,O=C(c1[nH]ncc1-c1ccc(Cl)cc1)C1CO1 (stereo not given),-2.79%
19,S=C(NCc1ccco1)NCC1CCCO1 (stereo not given),-18.5%
20,CCCCC1(C2CCCC2)NC(=O)NC1=O (stereo not given),5%
21,CNS(=O)(=O)c1cccc(C(=O)OCC(=O)c2cc(C)n(CC3CCCO3)c2C)c1 (stereo not given),7.11%
22,O=Cc1ccccc1OCc1ccc2c(c1)OCO2,1.7%
23,CCOC1=C2[C@@H](CN(S(=O)(=O)c3ccc(C)cc3)[C@H]2c2ccc(Cl)cc2)[C@H]2C(=O)N(c3ccccc3)C(=O)[C@H]2C1,-5.52%
24,COc1cc(C(=O)c2cocc2C(=O)c2ccc3c(c2)OCO3)cc(OC)c1OC,-22.8%
25,COc1ccc(N(C)S(=O)(=O)c2cccc(C(=O)NCC3CCCCC3)c2)cc1,-13.4%

row,SMILES,"activity change, negative = cytotoxicity"
1,COCCNC(=O)C1CCCN(C(=O)c2ccc3sccc3c2)CC1 (stereo not given),-0.219%
2,COCC(=O)N1C[C@@H]2[C@H](c3ccccc31)[C@H](CO)N2Cc1ccc(OC)cc1,11.1%
3,COc1ccc2c3c(n(C)c2c1)[C@H](CO)NCC31CCN(Cc2cc(-c3ccccc3)on2)CC1,-16.1%
4,COc1ccc2c(c1)[nH]c1c(=O)n(/N=C/c3ccc(OC)c(CN4CCCC4)c3)cnc12,-6.55%
5,COc1ccc2c3c([nH]c2c1)[C@H](CO)N(C(=O)Nc1ccc(F)cc1)CC31CCN(S(=O)(=O)c2ccccc2)CC1,-4.51%
6,CCCNC(=O)N1CC2(CN(CC3CCCCC3)C2)c2c(n(C)c3cc(OC)ccc23)[C@H]1CO,-7.75%
7,Cc1sc(NC(=S)NC(=O)CCc2ccccc2)c(C(N)=O)c1C,-30.3%
8,COCCNC(=O)NC12CC3(C)CC(C)(CC(C)(C3)C1)C2,-11.8%
9,COc1ccccc1C(=O)Nc1onc(C)c1C#N,-24.7%
10,COc1cccc(CNC(=O)CSc2nc3ccc(C)cc3[nH]2)c1,3.46%
11,COc1cccc(N2CCN(C(=O)c3ccc(CS(=O)c4ccc(Cl)cc4)o3)CC2)c1 (stereo not given),-27.7%
12,CC(C)(C)c1csc(NC(=O)Cc2cccs2)n1,-22.9%
13,Cc1ccc(S(=O)(=O)N[C@H](C(=O)OCC(=O)NC(=O)C2CCCCC2)C(C)C)cc1,2.53%
14,CN1CCN(C(=O)c2ccc(CN(c3ccccc3)S(=O)(=O)c3ccccc3)cc2)CC1,4.86%
15,CC(C)c1ccc(NC(=O)CN2C(=O)NC3(CCCCCCC3)C2=O)cc1,-33%
16,CSc1ccccc1NC(=O)COC(=O)CCC(=O)c1ccc(F)cc1,-16.4%
17,CC(=O)OCCn1c2nc(=O)[nH]c(=O)c-2nc2cc(C)c(C)cc21,-13.6%
18,COc1cccc(NC(=O)N(C)C[C@H]2OCc3ccccc3-c3c(n(C)c4ccccc34)C(=O)N([C@H](C)CO)C[C@H]2C)c1,0.205%
19,O=C(c1[nH]ncc1-c1cccc(Br)c1)C1CO1 (stereo not given),1.28%
20,CC(C)CCNC(=O)C(=O)Nc1ccc2c(c1)N(S(=O)(=O)c1cccs1)CCC2,-1.58%
21,CCOC(=O)C1=CN(Cc2cccc(I)c2)S(=O)(=O)N(C)C1C (stereo not given),-1.74%
22,CC(C)c1nc2oc3c(NCCO)ncnc3c2c2c1COC(C)(C)C2,-2.05%
23,O=CNc1cc(-c2ccc(C(=O)NC3CC3)cc2)cn2c(-c3ccccc3)cnc12,-21.5%
24,COc1cc(-c2cnc3c(NC=O)cc(-c4cccc(C(F)(F)F)c4)cn23)cc(OC)c1OC,-1.54%
25,COc1ccc(-c2cnc3c(NC=O)cc(-c4ccccc4)cn23)cc1OC,-26.2%
